SKKanGAS inh: S. pyogenes SKKanGAS growth inhibitors in kanamycin, primary screen, streptokinase expression inhibitor project, SKKanGAS strain, BacTiter-Glo luminescence; 6 h; inhibition, % at 7.5 µM; actives 1.3% (n = 300,000); AID 1662, 2009;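 active = mean replicate score, as percent of positive control median, at least 50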;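 also: strain carries kanamycin resistance gene driven by streptokinase promoter and grows in 40 µg/ml kanamycin; loss of luminescence reflects streptokinase promoter inhibition or plain growth inhibition; 0% = median of DMSO wells and 100% = positive control at its reference dose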
MPTP block: mitochondrial permeability transition pore inhibitors, primary screen, biochemical, isolated mouse mitochondria, absorbance; actives 1.4% (n = 360,000); Ca2+ swelling absorbance, 30 min; inhibition, % at 10 µM; AID 602449, 2012;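 active = inhibition of 50% or more, scaled per plate between neutral and stimulator controls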;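 also: 0% = DMSO wells given calcium and 100% = 1 mM EGTA wells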
Beta apoptosis: inhibitors of cytokine-induced beta cell apoptosis, primary screen, luminescence | INS-1E cytokine-induced death, ATP luminescence, 48 h; percent of positive-control rescue, neutral wells zero | protection from apoptosis, % (no concentration beside the values) | actives 0.8% (n = 300,000) | AID 435005, 2010;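 active = Every replicate reaches about 75%, or at least half do and their mean reaches it too, limit read from the data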;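 also: 0% = cytokine-treated negative control wells and 100% = positive control rescue; higher means more ATP so stronger rescue from cytokine killing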
NR3A LBD binder: binders of NR3A ligand-binding domain, primary screen, biophysical, differential scanning fluorimetry, uHTS; Glutamate receptor ionotropic, NMDA 3A (GRIN3A) ligand-binding domain; NR3A LBD differential scanning fluorimetry, Tm shift; 0% = protein alone, 100% = glycine-bound protein; Tm shift relative to glycine control, % at 25 µM; actives 2.5% (n = 340,000); AID 1259313, 2017;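 active = melting temperature shift of at least 10% of the positive control shift, at one fixed dose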
CSC inhib: cancer stem cell viability inhibitors, primary screen, luminescence | cancer stem cell-like cells viability | inhibition, % at 7.5 µM | actives 1.1% (n = 300,000); in the data active = inhibition above about 75%; tested in HMLE shEcad cells
Mdm2 MdmX PPI: inhibitors of human Mdm2-MdmX association, primary screen, cell-based, luminescence, split luciferase, SaOS-2, uHTS | Protein Mdm4 (Homo sapiens) + E3 ubiquitin-protein ligase Mdm2 (Homo sapiens), … | actives 3% (n = 330,000) | inhibition, % at 8 µM | SaOS-2 split-luciferase Mdm2/MdmX complementation;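 active = inhibition of at least 50% at 8 µM in the primary screen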
Target sequence (O15151 whole entry, looked up): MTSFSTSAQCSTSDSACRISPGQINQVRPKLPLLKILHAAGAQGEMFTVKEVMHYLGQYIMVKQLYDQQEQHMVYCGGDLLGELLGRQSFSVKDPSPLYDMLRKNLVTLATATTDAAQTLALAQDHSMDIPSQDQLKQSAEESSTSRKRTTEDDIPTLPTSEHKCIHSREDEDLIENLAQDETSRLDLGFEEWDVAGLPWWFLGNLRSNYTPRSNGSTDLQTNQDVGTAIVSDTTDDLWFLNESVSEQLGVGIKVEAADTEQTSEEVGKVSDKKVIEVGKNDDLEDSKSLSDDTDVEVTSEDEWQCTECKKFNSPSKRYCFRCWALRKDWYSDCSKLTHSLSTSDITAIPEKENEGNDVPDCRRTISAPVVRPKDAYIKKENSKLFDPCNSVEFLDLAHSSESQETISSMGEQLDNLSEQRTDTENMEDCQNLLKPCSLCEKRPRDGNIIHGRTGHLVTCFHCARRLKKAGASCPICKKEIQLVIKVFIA
Target sequence (Q00987 whole entry, looked up): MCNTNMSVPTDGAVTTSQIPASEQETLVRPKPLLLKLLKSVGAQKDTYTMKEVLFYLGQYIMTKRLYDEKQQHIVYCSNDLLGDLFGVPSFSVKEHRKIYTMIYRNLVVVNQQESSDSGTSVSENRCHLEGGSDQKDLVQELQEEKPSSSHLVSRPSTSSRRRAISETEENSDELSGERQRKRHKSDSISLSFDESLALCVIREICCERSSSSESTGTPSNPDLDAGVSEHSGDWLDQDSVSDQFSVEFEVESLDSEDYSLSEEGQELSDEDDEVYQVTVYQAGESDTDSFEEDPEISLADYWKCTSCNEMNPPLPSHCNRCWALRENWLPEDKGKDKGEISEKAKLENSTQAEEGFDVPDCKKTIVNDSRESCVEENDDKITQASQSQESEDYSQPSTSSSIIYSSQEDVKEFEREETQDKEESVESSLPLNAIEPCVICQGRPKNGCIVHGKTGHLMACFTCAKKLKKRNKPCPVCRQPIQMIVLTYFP
Mdm2 MdmX conf: Mdm2-MdmX complex disruptors, retested hits, confirmation, luminescence, single concentration; shares compounds with Mdm2 MdmX PPI; Mdm2-MdmX binding, luminescent assay; inhibition, % at 8 µM; actives 55% (n = 10,000); AID 489028, 2010; in the data active = inhibition above about 40%
Full FLuc ctr: full-length luciferase signal inhibition, confirmation, counter-screen for Mdm2/MdmX interaction inhibitor project, cell-based, single concentration, SaOS-2; inhibition, % at 8 µM; SaOS-2 full-length luciferase counterscreen, luminescence; shares compounds with Mdm2 MdmX PPI; actives 77% (n = 6,200); AID 504607, 2011;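 active = mean inhibition at 8 µM reaching about 37%, which flags the compound as non-specific, limit read from the data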;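 also: p53-null SaOS-2 cells with luciferase driven by a doxycycline-inducible promoter; compound on cells about two nights before reading with doxycycline added after day one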
* marks the source's active call; other numbers are inactive results; ? = inconclusive; . = no result given. Compounds with a hit are over-represented: about 6.9% of the library has one in this group of screens.

SMILES	SKKanGAS inh	MPTP block	Beta apoptosis	NR3A LBD binder	CSC inhib	Mdm2 MdmX PPI	Mdm2 MdmX conf	Full FLuc ctr
CC(C)NC(NC(=O)/C=C/c1ccccc1)C(Cl)(Cl)Cl (centres undefined)	19	-1	3	-3	.	16	.	.
COc1ccccc1C1=CC(=O)C[C@H](c2ccc3c(c2)OCO3)C1	.	0	2	1	56	49	.	.
COCCCn1c(=S)[nH]c2c(sc3ccccc32)c1=O	3	-1	0	2	-20	3	.	.
CCOC(=O)N1CCN(S(=O)(=O)c2ccc(C(=O)NNc3nc4c(C)cc(C)cc4s3)cc2)CC1	22	1	97*	0	126*	80*	70*	48*
CCn1c(SCC(=O)Nc2ccc(C(C)=O)cc2)nc2c([nH]c3ccccc32)c1=O	5	-1	26	14*	12	62*	36	.
CC(C)NC(=O)CN1C(=O)c2ccccc2S1(=O)=O	-2	2	-4	-1	-8	-14	.	.
COc1ccc(C(=O)NNC(=S)NC(=O)c2cccnc2)cc1	15	-4	8	-1	11	15	.	.
COc1ccc2nc(N3C(=O)/C(=C/c4ccccc4)NC3=S)sc2c1	92*	23	14	6	-3	54*	38	.
Cc1nnc(N2CCCC(C(=O)NCc3ccccc3F)C2)c2nn(-c3ccccc3)c(C)c12 (centres undefined)	4	-1	2	-1	-31	68*	30	.
COc1cccc(C2C3=C(N=c4s/c(=C\c5cccc(O)c5)c(=O)n42)c2ccccc2CC3)c1OC (centres undefined)	?	6	3	31*	91*	68*	11	.
COc1ccc(NC(=O)CSCC(=O)NCc2cccc(C(F)(F)F)c2)cc1	.	2	3	-3	3	9	.	.
CC(C)c1cccc(C(C)C)c1OC(=O)[C@H]1OC(c2ccc(Br)cc2)=C[C@@H]1c1ccc(Br)cc1	.	8	16	0	111*	61*	-3	.
NC1=NC(=O)C(Cc2ccc(OC(F)(F)F)cc2)S1 (centres undefined)	0	0	-12	0	2	7	.	.
O=C(CN1CCCC1)N/N=C/c1c(O)ccc2ccccc12	32	-1	51	-2	35	72*	76*	39*
Cc1cccc(CSc2cccc3cccnc23)c1	43	1	46	8	45	51*	67*	37*
COC(=O)c1ccc(CN(C(=O)N2CCN(C)CC2)S(=O)(=O)c2ccc(C)cc2)cc1	-4	0	.	4	5	19	.	.
Cc1ccc(N=C2C(=O)Nc3ccccc32)cc1	-5	-1	-9	3	-2	-7	.	.
COc1ccc(C(=O)NC2CCCc3c2cnn3-c2cc(F)cc(F)c2)c(OC)n1 (centres undefined)	7	0	-2	-1	1	20	.	.
O=C(Nc1nc(-c2ccccn2)cs1)c1ccco1	59*	0	32	0	1	51*	24	.
O=C(CCNC(=O)c1ccccc1)NNC(=O)c1ccc(F)cc1	.	0	-3	-1	-7	-12	.	.
Cc1ccc(-c2c3c(nc4sc(C(N)=O)c(N)c24)CCCC3)o1	7	0	-4	2	-1	28	.	.
COC(=O)[C@@]1(Cc2ccc(F)cc2)[C@H]2c3cc(C(=O)N4CCCC4)n(CCF)c3C[C@H]2CN1C(=O)c1ccccc1	.	0	.	.	.	.	.	.
CCC(C)Nc1nc(-c2cccc(OC)c2O)nc2ccccc12 (centres undefined)	7	38	-11	-2	60	35	.	.
O=C(N/N=C/c1ccc([N+](=O)[O-])o1)c1cn2ccc3ccccc3c2n1	5	6	-3	-1	1	82*	9	.
O=C(NCc1ccc2c(c1)OCO2)C(=O)Nc1ccccc1	6	0	3	0	-4	30	.	.
SMILES	SKKanGAS inh	MPTP block	Beta apoptosis	NR3A LBD binder	CSC inhib	Mdm2 MdmX PPI	Mdm2 MdmX conf	Full FLuc ctr
O=C(CSc1nc2ccccc2c(=O)[nH]1)Nc1ccc(C(=O)O)cc1	-1	-1	-4	0	.	15	.	.
O=C(N/N=C/c1ccncc1)c1cccc([N+](=O)[O-])c1	-4	.	2	.	-5	-31	.	.
COc1cccc(CN(C(=O)COc2ccc(C)cc2)C2CCS(=O)(=O)C2)c1 (centres undefined)	-7	-1	-4	0	5	-5	.	.
COc1ccc2[nH]c(C(=O)N/N=C/c3ccc(O)cc3O)cc2c1	-4	1	121*	13*	100*	71*	83*	31
CCOc1ccc(S(=O)(=O)N2CCOCC2)cc1NC(=O)CSCC(=O)Nc1ccc(OC)cc1	.	0	.	0	.	.	.	.
CCOc1ccc(C(=O)O/N=C(\N)c2ccc([N+](=O)[O-])cc2)cc1OCC	-1	-1	.	-10	.	60*	52*	125*
COC(=O)[C@@]12CCCN1[C@H](c1ccc(-c3ccccc3)c(OC)c1)[C@H]1C(=O)N(C)C(=O)[C@H]12	.	1	-2	-2	.	14	.	.
CCOC(=O)N1CCN(Cc2cc(Cl)c3cccnc3c2O)CC1	66*	.	103*	-4	19	64*	51*	38*
COc1ccc(NC(=S)N(CCCN2CCCC2)Cc2cccn2Cc2ccc(Cl)cc2)cc1Cl	10	3	57	-2	42	85*	57*	54*
Cc1cccc(C)c1-n1c(C)nn(CC#N)c1=O	-2	-1	-4	2	-16	12	.	.
COc1ccc(-n2cc(-c3ccccc3)c3c(N4CC(C)OC(C)C4)ncnc32)cc1 (centres undefined)	15	0	9	-2	69	64*	50*	84*
Cc1cccc(N2CCN(C(=O)c3ccc(S(=O)(=O)N(C)c4ccccc4)cc3)CC2)c1C	.	0	-4	1	57	67*	59*	61*
CC(C)(C)c1csc(NNC(=O)c2ccc(Br)cc2)n1	61*	-3	18	-4	61	64*	22	.
O=C1c2ccccc2NC(c2ccc(Br)s2)N1O (centres undefined)	?	.	11	-1	10	54*	62*	44*
COc1ccc(NS(=O)(=O)c2cc(NC(=O)c3cc(F)c(F)cc3Cl)ccc2N2CCOCC2)cc1	.	0	13	-2	-4	51*	12	.
